Experimental data from a collection of fitness landscapes (doi:10.1016/j.celrep.2020.107928).
Whole data set: some 81,000 sequences, median “one-hybrid fitness for binding NBS DNA” near -0.1, cut for the highest 2% near 0.36. Shown is part of a subset that was picked to be rich in the highest values.

B1: Caulobacter ParB omega fusion; a variant is named by its letters at X, in order, B8GW30 (parent)
chain: MESVVVGEPGMSEGRRGLGRGLSALLGEVDAAPAQAPGEQLGGSREAPIEILQRNPDQPRRTFREEDLEDLSNSIREKGVLQPILVRPSPDTAGEYQIVAGERAWRAAQRAGLKTVPIMVRELDDLAVLEIGIIENVQRADLNVLEEALSYKVLMEKFERTQENIAQTIGKSXSHVANXMRLLXLPDEVQSYLVSGELTAXHARAIAAAADPVALAKQIIEGGLSVRETEALARKAPNLSAGKSKGGRPPRVKDTDTQALESDLSSVLGLDVSIDHRGSTGTLTITYATLEQLDDLCNRLTRGI

Variants of: B1
Test: one-hybrid fitness for binding NBS DNA (the Noc-binding site; scaled: cognate 1, non-cognate 0); higher = stronger binding
Details: with NBS DNA site
Procedure, shortened: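 Selection: bacterial one-hybrid in E. coli USO, HIS3 reporter with the site 19 bp from the promoter, 48 hours at 37°C on M9-minus-histidine plus 0.1 mM IPTG and 5 mM 3-AT. Libraries were Caulobacter ParB with four randomised specificity codons, sequenced on Illumina before and after selection. Fitness is the rescaled log change in variant-to-wild-type read ratio, anchored to the cognate and non-cognate sites.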

Point of comparison: KRKH, “one-hybrid fitness for binding NBS DNA” value 0.482. Against it:
- RYTI — lower, ≤ 0.2
- HQWA — lower, ≤ 0.2
- NIMG — lower, ≤ 0.2
- QSQT — lower, 0.411
- QKQF — lower, ≤ 0.2
- QDQT — lower, ≤ 0.2
- QTQC — lower, 0.239
- QKQC — lower, ≤ 0.2
- QHQT — lower, 0.363
- QKQT — higher, 0.578
- QPQT — lower, ≤ 0.2
- QAQT — lower, 0.364
- QTQT — higher, 0.577
- QTQG — lower, ≤ 0.2
- QCQT — higher, 0.526
- FPTH — lower, ≤ 0.2
- SIGR — lower, ≤ 0.2
- LNNM — lower, ≤ 0.2
- TFLV — lower, ≤ 0.2
- QLGE — lower, ≤ 0.2
- CTTF — lower, ≤ 0.2
- YCLC — lower, ≤ 0.2
- SKES — lower, ≤ 0.2
- QLQN — lower, ≤ 0.2
- QLQT — lower, 0.37
- QLQP — lower, ≤ 0.2
- MYYS — lower, ≤ 0.2
- HTKF — lower, ≤ 0.2
- FQTK — lower, ≤ 0.2
- QRVM — lower, 0.265
- QAVM — lower, ≤ 0.2
- QTVM — lower, ≤ 0.2
- QAKM — lower, 0.392
- QSKM — lower, 0.362
- QAYM — lower, ≤ 0.2
- QRKM — higher, 0.557
- QCKM — lower, 0.464
- QTWM — lower, ≤ 0.2
- QTKM — higher, 0.563
- QIKM — lower, 0.249
- QPKM — lower, ≤ 0.2
- WLRR — lower, ≤ 0.2
- NYAI — lower, ≤ 0.2
- IRSK — lower, ≤ 0.2
- DSWA — lower, ≤ 0.2
- ITVR — lower, ≤ 0.2
- GKRG — lower, ≤ 0.2
- QHKM — lower, 0.379
- QHNM — lower, ≤ 0.2
- QKPM — lower, ≤ 0.2
- QHVM — lower, ≤ 0.2
- QKVM — lower, 0.273
- QMVM — lower, ≤ 0.2
- QMKM — lower, 0.416
- QMQM — lower, ≤ 0.2
- QKKM — lower, 0.409
- GAKC — lower, ≤ 0.2
- KIRV — lower, ≤ 0.2
- QELA — lower, ≤ 0.2
- RQLA — lower, ≤ 0.2
- DCST — lower, ≤ 0.2
- RCST — higher, 0.531
- RPST — lower, ≤ 0.2
- RHST — lower, 0.435
- RHSF — lower, ≤ 0.2
- RSST — lower, 0.426
- RISH — lower, ≤ 0.2
- RISP — lower, ≤ 0.2
- RHSQ — lower, ≤ 0.2
- RWST — lower, ≤ 0.2
- RDST — lower, ≤ 0.2
- RFST — lower, 0.217
- RIST — lower, 0.398
- KFSS — lower, ≤ 0.2
- KFVF — lower, ≤ 0.2
- LRQC — lower, ≤ 0.2
- DWDT — lower, ≤ 0.2
- RAST — lower, 0.405
- RAIT — lower, 0.22
- RASG — lower, ≤ 0.2
- WCGS — lower, ≤ 0.2
- WSGA — lower, ≤ 0.2
- LRTY — lower, ≤ 0.2
- RSPS — lower, ≤ 0.2
- RLRH — lower, 0.322
- RLRS — higher, 0.541
- RSIS — lower, 0.203
- RCRD — lower, ≤ 0.2
- RPRS — lower, ≤ 0.2
- RCDS — lower, ≤ 0.2
- RCIS — lower, 0.281
- RCRS — higher, 0.661
- RCYS — higher, 0.521
- RLYS — lower, 0.34
- RSYS — lower, 0.409
- PGSA — lower, ≤ 0.2
- INQF — lower, ≤ 0.2
- RCMW — lower, ≤ 0.2
- QPWY — lower, ≤ 0.2
- PDHS — lower, ≤ 0.2
- CDSD — lower, ≤ 0.2
- TLGI — lower, ≤ 0.2
- NQER — lower, ≤ 0.2
- HRCR — lower, ≤ 0.2
- DVPR — lower, ≤ 0.2
- LVEQ — lower, ≤ 0.2
- RSRS — higher, 0.593
- RFYS — lower, ≤ 0.2
- RFIS — lower, ≤ 0.2
- RSRN — lower, ≤ 0.2
- RMYS — lower, 0.361
- RMRS — higher, 0.642
- RSRD — lower, ≤ 0.2
- RFRS — lower, 0.446
- RMRN — lower, 0.25
- GATS — lower, ≤ 0.2
- FYHG — lower, ≤ 0.2
- RQDG — lower, ≤ 0.2
- PLRC — lower, ≤ 0.2
- MYHV — lower, ≤ 0.2
- MNMN — lower, ≤ 0.2
- NSER — lower, ≤ 0.2
- IPMG — lower, ≤ 0.2
- MNVG — lower, ≤ 0.2
- YLLC — lower, ≤ 0.2
- QMAR — higher, 0.602
- QMFS — lower, 0.251
- QMAP — lower, ≤ 0.2
- QMFR — lower, 0.431
- QMAN — lower, ≤ 0.2
- QMFD — lower, ≤ 0.2
- KGLV — lower, ≤ 0.2
- WVEH — lower, ≤ 0.2
- QVVS — lower, ≤ 0.2
- VVYG — lower, ≤ 0.2
- QRDH — lower, 0.381
- QRDP — lower, ≤ 0.2
- QRRL — lower, 0.364
- QRNC — lower, 0.44
- QCNC — lower, ≤ 0.2
- QRDN — lower, ≤ 0.2
- QCNN — lower, 0.208
- QRDD — lower, ≤ 0.2
- QRDC — lower, 0.227
- NRRH — lower, ≤ 0.2
- QRNN — lower, 0.459
- QRRH — higher, 0.779
- WYLT — lower, ≤ 0.2
- RDFR — lower, ≤ 0.2
- EMRY — lower, ≤ 0.2
- KWVR — lower, ≤ 0.2
- YLCS — lower, ≤ 0.2
- TWCL — lower, ≤ 0.2
- SYCN — lower, ≤ 0.2
- IVKG — lower, ≤ 0.2
- CWPS — lower, ≤ 0.2
- QRDM — lower, ≤ 0.2
- QRNH — higher, 0.598
- QRNP — lower, 0.308
- QRDQ — lower, 0.215
- QRYH — higher, 0.486
- QCNM — lower, 0.224
- QRND — lower, 0.306
- QSNQ — lower, ≤ 0.2
- QRNQ — lower, 0.439
- QRWH — lower, 0.301
- QRNM — lower, 0.461
- QREH — lower, 0.258
- KICK — lower, ≤ 0.2
- QEKS — lower, ≤ 0.2
- LWPC — lower, ≤ 0.2
- QDAY — lower, ≤ 0.2
- RGRV — lower, ≤ 0.2
- KRYY — lower, ≤ 0.2
- KRKS — higher, 0.536
- KRVH — lower, ≤ 0.2
- KRVY — lower, ≤ 0.2
- KRKY — lower, 0.368
- KRKM — lower, 0.253
- KRVD — lower, ≤ 0.2
- KRKN — lower, 0.272
- KRKD — lower, ≤ 0.2
- KRVS — lower, 0.395
- KRKP — lower, ≤ 0.2
- AKVL — lower, ≤ 0.2
- ALSW — lower, ≤ 0.2
- HILV — lower, ≤ 0.2
- LNQE — lower, ≤ 0.2
- DNHT — lower, ≤ 0.2
- YLSD — lower, ≤ 0.2
- HLNK — lower, ≤ 0.2
- MSFM — lower, ≤ 0.2
- LRFR — lower, ≤ 0.2
- TEAT — lower, ≤ 0.2
